Experimental data published in ChEMBL document CHEMBL3988442, “University of Dundee, Small-Polar-MMV Screening Library” (2021).
Hit rate of the full screen: of about 48,000 compounds, about 13,000 (27%) showed an effect of 50% or more. This is one part of the list.

What follows are compounds tested on Wolbachia pipientis (assay: Anti-Wolbachia Cell-Based Screen). Conditions: 5 µM.
Type: functional
Parameters: scale not given: in the data most compounds retested in dose-response had high values

| Compound | Percent Effect [%] |
| --- | --- |
| Cn1cc(CN2Cc3cn(C)nc3C(COCC3CC3)C2)cn1 (centres undefined) | -9.412 |
| CN(CCO)c1nc(-c2ccccn2)nc2c1CCNC2 | -7.259 |
| O=C(c1ccc(=O)[nH]n1)N1CCNCC1c1ccccc1 (centres undefined) | 145.5 |
| NC(=O)CN1CCCC(c2cncc(Nc3ncccn3)n2)C1 (centres undefined) | 117.4 |
| O=C(Nc1ccc(F)cc1)N1C[C@H]2C[C@H](C(=O)N3CCOCC3)[C@@H](C1)O2 | 1.969 |
| O=C(NCCc1nnc2n1CCC2)NCC1(c2ccccc2)CC1 | 95.51 |
| COc1cccc(OCC(=O)NS(=O)(=O)c2ccc(Br)s2)c1 | 93.04 |
| Cc1nnc2n1CCN(Cc1csc(Cc3ccccc3)n1)C2 | -6.731 |
| COCc1noc(-c2ccc(N(C)Cc3cc(C)no3)nc2)n1 | -6.826 |
| Cc1nc(SCC(=O)Nc2ccc(C(N)=O)cc2)c(C#N)c(C)c1C | 108.9 |
| Cc1noc(C)c1S(=O)(=O)N1CCC(Oc2cnccn2)CC1 | 11.35 |
| COc1cc(CN(C)C(=O)NCCNC(=O)C2CC2)ccc1SC | 6.493 |
| Cc1cc(NC(=O)N(C)C2CCCN(c3ccccc3)C2=O)n(C)n1 (centres undefined) | 12.64 |
| O=C(O)c1ccc2[nH]cc(CN3CCCC3)c2c1 | 2.363 |
| CCCNC(=O)Cn1cc(C#N)c(=O)c2cc(Br)ccc21 | -9.356 |
| O=C(CCNS(=O)(=O)c1cccnc1)N1CCOC(c2ccccc2)C1 (centres undefined) | -17.46 |
| CC(C)(C)c1ncc2c(n1)CN(C(=O)c1ccc3[nH]cnc3c1)C2 | -16.99 |
| N#Cc1cccc(OCC(=O)N(Cc2ccsc2)C2CC2)c1 | -11.35 |
| C=Cc1cccc(CN2C[C@H]3CC[C@@H]2CN(Cc2c(C)noc2C)C3)c1 | -8.639 |
| CN(C)CCN1CCO[C@H]2CN(Cc3cnn(C)c3)C[C@H]21.O=C(O)C(F)(F)F.O=C(O)C(F)(F)F.O=C(O)C(F)(F)F | 2.67 |
| O=C1CCCN1Cc1nnc2n1CCCN(C(=O)c1ccc[nH]1)C2 | 114.8 |
| Cc1ccccc1CC(C)(C)NC(=O)CCOc1cccc(C(N)=O)c1 | -6.35 |
| Cn1cccc1C(=O)N1CCCC1c1ccc(CN2CCOCC2)cn1 (centres undefined) | 73.28 |
| CS(=O)(=O)N1C[C@@H]2CC[C@H](C1)N(C/C=C/c1ccc(F)cc1)C2 | -3.791 |
| CSCCC(Nc1nc(C)cc(C)n1)C(=O)NCC1CCOCC1 (centres undefined) | 96.94 |

| Compound | Percent Effect [%] |
| --- | --- |
| CC(C)c1noc(C(C)N2CCN(CCCN3CCCC3=O)CC2)n1 (centres undefined) | 113.6 |
| CNC(=O)N1CCC2(CC1)CN(C(C)C)Cc1cc(F)ccc12.Cl | -6.692 |
| Cc1cc2ccncc2n1CC1(O)CCN(C(=O)c2ccccn2)CC1 | 79.68 |
| O=C(CN1C(=O)CCC1=O)NCCc1nc(C2CC2)cc(C(F)(F)F)n1 | 102.8 |
| CC(NC(=O)N(C)Cc1ccsc1)c1ccc2c(c1)OCO2 (centres undefined) | -7.719 |
| O=C(C1CC1)N1CCN(Cc2ccncc2)c2ncccc2C1.O=C(O)C(F)(F)F.O=C(O)C(F)(F)F | 97.41 |
| CC(C)=CCN1C[C@H]2CC[C@@H]1CN(CCC(=O)NCc1ccco1)C2 | -7.993 |
| CC(C)c1nccn1C1CCCN(C(=O)c2cccc3c2OCO3)C1 (centres undefined) | -5.15 |
| Cc1nc(-c2ccc(CC(=O)N3CCNC(=O)C3)cc2)cs1 | -10.4 |
| O=C(C1=CCCC1)N1C[C@H](Oc2cccnc2)[C@H]2OCCC[C@H]21 | 9.91 |
| N#Cc1cccc(CNCCC(=O)N2CCc3sccc3C2)c1 | -10.34 |
| c1cc2n(n1)CC(CNCc1ccc(OCC3CC3)nc1)CN2 (centres undefined) | 1.128 |
| CN1CCO[C@@H]2CN(S(=O)(=O)c3ccc(F)cc3)CC[C@@H]2C1.O=C(O)C(F)(F)F | -6.683 |
| CCC(=O)N1CCC(c2nc(N3CCCCC3)ncc2S(C)(=O)=O)CC1 | 129 |
| CCS(=O)(=O)N1CCN(CCn2cccn2)c2nc(C)ccc2C1.O=C(O)C(F)(F)F | 99.61 |
| Cc1ccc(-c2nc(C3CCN(C(=O)c4ccnn4C)CC3)no2)cn1 | 110.8 |
| Cc1nc(CN(C)S(=O)(=O)c2ccc(F)cc2Br)no1 | -1.638 |
| CC(C)Oc1cccc(CC(=O)NC2CCN(CC(N)=O)CC2)c1 | -2.756 |
| CCN(Cc1ccncc1)c1nc(C)nc2oc(C)nc12 | -65.89 |
| CCn1nc(C)c2ncnc(NCCCN3CCOCC3)c21 | 9.832 |
| O=C1N(Cc2ccc(F)c(F)c2)CCCC12CCN(C1CCSCC1)C2 (centres undefined) | -6.504 |
| COC(=O)N1CCN(CCCc2nnnn2-c2ccccc2)CC1 | -41.56 |
| Cc1nn(CC(C)C)c(N(C)C)c1CNCc1ccccc1CO | 116.8 |
| c1ccc(Cc2noc(CN3CCCCC3Cn3cccn3)n2)cc1 (centres undefined) | 121.7 |
| NC(=O)CSCC(=O)NCC1CCCC1 | 107.6 |

| Compound | Percent Effect [%] |
| --- | --- |
| CC(=O)N1CCC2(CC1)c1ncc(-c3ccccc3)n1CCN2C(C)=O | 23.35 |
| CNCC(=O)N1CCC(c2ccnc(Nc3ccc(C)cn3)n2)C1.Cl (centres undefined) | -6.427 |
| CN(C)Cc1nnc2n1CCCN(C(=O)c1c[nH]cn1)C2 | -1.146 |
| Cc1csc(C2(NCc3ccc(OCC(F)F)cc3)CCCC2)n1 | -12.46 |
| CC(C)N(C)Cc1nnc2n1CCCN(C(=O)c1ccco1)C2 | 10.89 |
| CN(CC1CCCN1C)c1nccc(C2CCCC2)n1 (centres undefined) | 25.37 |
| COCC1CN(C(=O)c2cccn2C)Cc2cnn(C)c21 (centres undefined) | 3.786 |
| CSCCC(NC(N)=O)C(=O)N1CCC(Cc2ccccc2)CC1 (centres undefined) | -1.467 |
| Cn1ccnc1CN1CCN(CC(O)c2ccco2)CC1 (centres undefined) | 3.847 |
| CC(C)Cn1cncc1CNC(=O)c1cccc(-n2cnnc2)c1 | 1.824 |
| O=C(c1cccnc1)N1C[C@@H]2CC[C@H](C1)N(Cc1ccc(F)cc1Cl)C2 | -16.95 |
| COc1ccc(C(=O)N2CCN(C(=O)Cn3nccc3C)CC2)cc1 | 4.431 |
| O=C(CC1COCCN1)NCCc1nc(Cc2ccccc2)no1 (centres undefined) | 18.61 |
| Cc1noc(C)c1CN1CC[C@H]2OCC[C@@H](C(=O)N3CCCO3)[C@@H]2C1 | -14.86 |
| CCN(CC)S(=O)(=O)CCNC(=O)N(C)C(C)c1ccccn1 (centres undefined) | -1.522 |
| COc1ccccc1NC(=O)Cc1c(C)nc2c(c1C)c(=O)[nH]n2C | -0.4507 |
| COc1ccc(C(C)NCCC(N)=O)cc1F (centres undefined) | 53.8 |
| CCOCC1CN(C(=O)Cc2ccccn2)Cc2c1cnn2C.O=C(O)C(F)(F)F.O=C(O)C(F)(F)F (centres undefined) | -14.09 |
| CCCS(=O)(=O)N1C[C@@H]2CN(Cc3cnn(C)c3)CCO[C@@H]2C1.O=C(O)C(F)(F)F | -20.93 |
| N#CCCCn1nnc(C2(NC(=O)c3ccccc3)CCCC2)n1 | -18.68 |
| NC(=O)CSCCC(=O)N1CCCC1c1ccsc1 (centres undefined) | -6.046 |
| OC(COc1ccccc1)CN1CCC(c2ccn[nH]2)CC1 (centres undefined) | 2.003 |
| CCOCCC(=O)N(Cc1ccncc1)C(C)CC (centres undefined) | -2.407 |
| COCCCN(C)S(=O)(=O)c1ccc(C(F)(F)F)cc1C#N | 0.354 |
